Out of some 1,100 compounds screened, about 350 (32%) were called active. No rule for the calls is given here. Not all results are given here. Entries that show only a call come without a potency. Potency and affinity values are given separately.
Experiment: viability loss in CEM21 cells – cell-based, CellTiter-Glo luminescence, cherry-picked, cytotoxicity control for viral fusion inhibitor project, dose response (AID 652042)
Settings: CellTiter-Glo ATP luminescence, 24 h; series mostly up to 35 µM

Compound	activity change, negative = cytotoxicity
COc1ccc(S(=O)(=O)N2CCCCC2)cc1NC(=O)Cc1sc(C)nc1-c1ccc(F)cc1	inactive
COc1ccc(S(=O)(=O)N2CCCCC2)cc1NC(=O)CCCOc1ccc(C)cc1	inactive
COc1ccc(NC(=O)c2cc(CC(C)C)nc3ccccc23)cc1	inactive
CC[C@@]12C(=O)N(c3cccc(F)c3)C(=O)N1[C@H](c1ccc(Cl)cc1)[C@@H]1C(=O)N(C3CCCCC3)C(=O)[C@@H]12	inactive
Nc1ccc(-c2nc3ccc(C(=O)O)cc3s2)cc1	inactive
COc1ccccc1CNC(=O)C[C@H]1C[C@@H]2c3cc(NC(=O)c4cccnc4)ccc3O[C@@H]2[C@@H](CO)O1	inactive
COC(=O)c1c(C)oc(C)c1S(=O)(=O)NC(c1ccccc1)c1ccccc1	inactive
Cc1cc(Oc2ccc(C#N)cc2)nc(NCc2ccccc2)n1	inactive
COc1ccc(Nc2c(CCc3ccccc3)nc3nc(C)cc(C)n23)cc1	inactive
Cc1cc(C)n2nc(NCc3cccc(Br)c3)nc2n1	inactive
CCOc1ccc(C(C)=O)cc1COC(=O)c1ccccc1C(=O)N(C)Cc1ccccc1	inactive
Cc1ccc(Cn2ncc3c(N4CCN(c5ccc(C)cc5)CC4)ncnc32)cc1	inactive
Clc1ccc(OCCN2CCN(c3ncnc4sccc34)CC2)cc1	inactive
O=C(COC(=O)c1cccc(S(=O)(=O)N2CCOCC2)c1)NCc1ccccc1	inactive
CSc1ncccc1C(=O)OCC(=O)Nc1ccc(C)c(S(=O)(=O)N2CCOCC2)c1	inactive
COc1ccc(S(=O)(=O)Nc2ccc3c(c2)CC(=O)N([C@H](C)CO)C[C@H](C)[C@H](CN(C)S(=O)(=O)c2ccccc2)O3)cc1	inactive
Cc1noc(C)c1S(=O)(=O)N(C)C[C@H]1Oc2ccc(NC(=O)Nc3ccccc3)cc2CC(=O)N([C@H](C)CO)C[C@H]1C	inactive
C=CC[n+]1c(-c2ccc(OC)c(OC)c2)csc1NNC(=O)Nc1ccccc1	inactive
C=C1CCN([C@@H](CC(C)C)C(=O)Nc2ccc(OC)cc2)S(=O)(=O)c2ccccc21	inactive
Cc1nn(C)c(Cl)c1NC(=O)OCc1ccc(Cl)cc1Cl	inactive
O=C(Nc1ccc(Cl)cn1)C1CCCN1S(=O)(=O)c1cccc2ccccc12 (stereo not drawn)	inactive
CNc1nc2c(c(=O)n(C)c(=O)n2C)n1Cc1ccccc1	inactive
CC(Cl)=CCn1c(NCCc2ccccc2)nc2c1c(=O)n(C)c(=O)n2C	inactive
O=C(N[C@@H]1CC[C@H](CCNS(=O)(=O)c2ccc(F)cc2)O[C@@H]1CO)C1CC1	inactive
CCOC(=O)C1CCCN(Cc2nc(N)nc(Nc3ccc(OC)cc3)n2)C1 (stereo not drawn)	inactive
O=C(CN1C(=O)c2ccccc2S1(=O)=O)c1ccccc1Cl	inactive
C[C@H](CO)N1C[C@H](C)[C@H](CN(C)S(=O)(=O)c2ccccc2)Oc2ccc(NS(=O)(=O)c3ccc(F)cc3)cc2CC1=O	inactive

Compound	activity change, negative = cytotoxicity
C[C@@H]1CN([C@H](C)CO)C(=O)c2cccc(NS(=O)(=O)c3ccc(Cl)cc3)c2O[C@H]1CN(C)CC1CCCCC1	inactive
C[C@H]1CN([C@@H](C)CO)C(=O)c2cc(NS(C)(=O)=O)ccc2O[C@@H]1CN(C)Cc1ccc(Cl)c(Cl)c1	inactive
C[C@H](CO)N1C[C@H](C)[C@H](CN(C)S(=O)(=O)c2ccc(F)cc2)Oc2ccc(NS(=O)(=O)c3ccccc3)cc2CC1=O	inactive
C[C@@H]1CN([C@H](C)CO)C(=O)c2cccc(NS(=O)(=O)c3ccc(F)cc3)c2O[C@@H]1CN(C)Cc1ccc(C(F)(F)F)cc1	inactive
C[C@H](CO)N1C[C@H](C)[C@H](CN(C)C(=O)Nc2ccccc2)Oc2c(NS(=O)(=O)c3ccc(F)cc3)cccc2C1=O	inactive
C[C@H]1CN([C@@H](C)CO)C(=O)c2cccc(NS(=O)(=O)c3ccc(Cl)cc3)c2O[C@@H]1CN(C)Cc1ccc(C(F)(F)F)cc1	inactive
Cc1ccc(S(=O)(=O)Nc2ccc3c(c2)CC(=O)N([C@H](C)CO)C[C@H](C)[C@H](CN(C)S(=O)(=O)c2ccccc2)O3)cc1	inactive
Clc1ccc2c(c1)C(C1=NCCN1)c1ccccc1CS2 (stereo not drawn)	inactive
C[C@@H]1CN([C@@H](C)CO)C(=O)c2cc(NC(=O)c3ccccc3)ccc2O[C@@H](C)CCCCO[C@H]1CN(C)Cc1ccc(C(=O)O)cc1	inactive
Cc1cc(C)c(S(=O)(=O)N2CCCCC2)cc1N(C)S(=O)(=O)c1ccc(Cl)cc1	inactive
CC1CCC(NC(=O)CCn2ccc3cc(S(=O)(=O)N4CCCC4)ccc32)CC1 (stereo not drawn)	inactive
CC(=O)C1=C(C)N(Cc2ccc(Br)cc2)C(=S)NC1c1cccc(Cl)c1 (stereo not drawn)	inactive
COc1ccc(C2=Nn3c(nnc3-c3ccncc3)SC2)cc1	inactive
C=CCN(Cc1ccc(OC)c(OC)c1)C(=O)c1cc2cc(F)ccc2[nH]1	inactive
COc1ccc(-c2noc(CCCC(=O)O)n2)cc1	inactive
COc1cccc(NC(=O)Nc2cccc(C(=O)O)c2)c1	inactive
CN(C)c1ccc(O)c2c1CC1CC3[C@@H](N(C)C)C(=O)C(C(N)=O)=C(O)[C@]3(O)C(=O)C1=C2O (stereo partly drawn)	inactive
CC1(C)CC2CC(C)(CN2S(=O)(=O)c2cccc(C(=O)OCC(=O)NC(N)=O)c2)C1 (stereo not drawn)	inactive
COc1ccccc1C(=O)NC(CCSC)C(=O)N1CCN(C/C=C/c2ccccc2)CC1 (stereo not drawn)	inactive
COCCn1c(=S)[nH]c2cc(C(=O)N3CCN(Cc4ccc5c(c4)OCO5)CC3)ccc2c1=O	inactive
CCCCCn1c(=O)[nH]c2cc(C(=O)N3CCN(Cc4ccc5c(c4)OCO5)CC3)ccc2c1=O	inactive
NC(=O)c1sc2nc3c(c(-c4cccs4)c2c1N)CCCCC3	inactive
C[C@H](CO)N1C[C@H](C)[C@H](CN(C)S(=O)(=O)c2ccccc2)Oc2ncc(/C=C/c3ccccc3)cc2C1=O	inactive
Cc1ccc(S(=O)(=O)N(C)C[C@@H]2Oc3ccc(NS(=O)(=O)c4c(C)noc4C)cc3CC(=O)N([C@H](C)CO)C[C@@H]2C)cc1	inactive
C[C@H]1CN([C@@H](C)CO)C(=O)c2c(c3ccccc3n2C)-c2ccccc2CO[C@H]1CN(C)C(=O)CCC(F)(F)F	inactive
CCOC(=O)[C@@H]1[C@H]2COc3ccc(Br)cc3[C@@H]2N2C(=O)N(c3ccccc3)C(=O)[C@@]12C	inactive
